Assay results reported in PubChem BioAssay (NCATS).
Several values for one entry are separate records, joined by “and”; a condition that tells them apart may be missing. Equal entries are not always repeated. Records with an inconclusive call do not appear. Where a call stands in place of a potency, no number is given. Activity calls are given as the source filed them. The call rests on the fitted dose curve; in most records, active means well fitted inhibition curve with a large enough effect; inconclusive means small, poorly fitted or top-dose-only effect; inactive means flat fitted curve, though single readings scatter. Where a SMILES comes first, the peptide text is derived from it. [ ]: non-standard residue; d: D form. pGlu = O=C1CC[C@@H](C(=O)O)N1; Thz = O=C(O)[C@@H]1CSCN1

Experiments:
Assay in all cases: qHTS profiling for inhibitors of Plasmodium falciparum proliferation (AID 504749); further: nearly all actives have a fitted effect of over 60% in size
Settings in all cases: P. falciparum in erythrocytes, SYBR Green DNA, 72 h; series mostly up to 28.7 µM
DIV17 = test system: DIV17
In short: (§1)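 Readout was DNA-dye fluorescence from lysed cultures, ex 485/em 535 nm. Parasitized red cells had grown 72 h with compound; data scaled between 0.29 uM artemisinin and DMSO wells and corrected using vehicle-only plates.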

DIV30 = test system: DIV30
In short: as §1

Dd2 = test system: Dd2
In short: as §1

ECU = test system: ECU
In short: as §1

FAB9 = test system: FAB9
In short: as §1

GB4 = test system: GB4
In short: as §1

HB3 = test system: HB3
In short: as §1

ICS = test system: ICS
In short: as §1

JCK = test system: JCK
In short: as §1

N140 = test system: N140
In short: as §1
Potency means the concentration at half of the fitted maximal effect.

Compound	Potency (DIV17)	Potency (DIV30)	Potency (Dd2)	Potency (ECU)	Potency (FAB9)	Potency (GB4)	Potency (HB3)	Potency (ICS)	Potency (JCK)	Potency (N140)
CC1OC1P(=O)(O)O (stereo unspecified)	inactive	inactive	inactive	inactive	inactive	inactive	inactive	inactive	inactive	inactive
Cc1ccc(C(=O)c2ccc(CC(=O)O)n2C)cc1	inactive	inactive	inactive	inactive	inactive	inactive	inactive	inactive	inactive	inactive
Nc1cc(-c2ccncc2)c[nH]c1=O	inactive	inactive	inactive	inactive	inactive	inactive	inactive	inactive	inactive	inactive
CCOC(=O)c1ccccc1O	inactive	inactive	inactive	inactive	inactive	inactive	inactive	inactive	inactive	inactive
C=CCCCCCCCCC(=O)O	inactive	inactive	inactive	inactive	inactive	inactive	inactive	inactive	inactive	inactive
Cc1ccc(O)c(-n2nc3ccccc3n2)c1	inactive	inactive	inactive	inactive	inactive	inactive	inactive	inactive	inactive	inactive
CN1CCN(c2cc3c(nn2)Oc2ccccc2N3C)CC1	inactive	inactive	inactive	inactive	inactive	inactive	inactive	inactive	inactive	inactive
[O-][n+]1ccccc1SSc1cccc[n+]1[O-]	0.536 µM (active)	1.2 µM (active)	0.891 µM (active)	1.12 µM (active)	1.58 µM (active)	0.757 µM (active)	0.891 µM (active)	0.794 µM (active)	4.47 µM (active)	0.708 µM (active)
Cc1c(Nc2ncccc2C(=O)O)cccc1C(F)(F)F	inactive	inactive	inactive	inactive	inactive	inactive	inactive	inactive	inactive	inactive
O=C(O)[C@H](CC(=O)N1C[C@H]2CCCC[C@H]2C1)Cc1ccccc1	inactive	inactive	inactive	inactive	inactive	inactive	inactive	inactive	inactive	inactive
Nc1ccc(C(=O)O)c(O)c1	inactive	inactive	inactive	inactive	inactive	inactive	inactive	inactive	inactive	inactive
Cc1ccccc1CNc1ncnc2c1ncn2C1OC(CO)C(O)C1O (stereo unspecified)	inactive	inactive	inactive	inactive	inactive	inactive	inactive	inactive	inactive	inactive
N=c1ccn2c(n1)O[C@H]1[C@H](O)[C@@H](CO)O[C@H]12	inactive	inactive	inactive	inactive	inactive	inactive	inactive	inactive	inactive	inactive
O=C(O)COc1ccc(C(=O)c2cccs2)c(Cl)c1Cl	inactive	inactive	inactive	inactive	inactive	inactive	inactive	inactive	inactive	inactive
CC1(C)C[C@@H]1C(=O)N/C(=C\CCCCSC[C@H](N)C(=O)O)C(=O)O	inactive	inactive	inactive	inactive	inactive	inactive	inactive	inactive	inactive	inactive
C=CC(N)CCC(=O)O (stereo unspecified)	inactive	inactive	inactive	inactive	inactive	inactive	inactive	inactive	inactive	inactive
C=CCN1C(=O)C(CC(C)C)NC1=S (stereo unspecified)	inactive	inactive	inactive	inactive	inactive	inactive	inactive	inactive	inactive	inactive
CCCCCCCCCCCCCCCCCC(=O)O	inactive	inactive	inactive	inactive	inactive	inactive	inactive	inactive	inactive	inactive
Cc1[nH]cnc1CN1CCc2c(c3ccccc3n2C)C1=O	inactive	inactive	inactive	inactive	inactive	inactive	inactive	inactive	inactive	inactive
O=C(O)Cc1ccc(-c2ccccc2)cc1	inactive	inactive	inactive	inactive	inactive	inactive	inactive	inactive	inactive	inactive
CC1(C)[C@@H](O)CC[C@]2(C)[C@H]3C(=O)C=C4[C@@H]5C[C@@](C)(C(=O)O)CC[C@]5(C)CC[C@@]4(C)[C@]3(C)CC[C@@H]12	inactive	inactive	inactive	inactive	inactive	inactive	inactive	inactive	inactive	inactive
CCCCCC[C@@H](O)C/C=C\CCCCCCCC(=O)O	inactive	inactive	inactive	inactive	inactive	inactive	inactive	inactive	inactive	inactive
O=C1CC[C@@H](C(=O)N2CSC[C@H]2C(=O)O)N1 ([pGlu]-[Thz]-OH)	inactive	inactive	inactive	inactive	inactive	inactive	inactive	inactive	inactive	inactive

Compound	Potency (DIV17)	Potency (DIV30)	Potency (Dd2)	Potency (ECU)	Potency (FAB9)	Potency (GB4)	Potency (HB3)	Potency (ICS)	Potency (JCK)	Potency (N140)
CCCOC(=O)c1ccc(O)cc1	inactive	inactive	inactive	inactive	inactive	inactive	inactive	inactive	inactive	inactive
O=C(O)[C@H](O)[C@@H](O)[C@H](O)[C@H](O)CO	inactive	inactive	inactive	inactive	inactive	inactive	inactive	inactive	inactive	inactive
O=C(O)c1ccccc1Nc1cccc(C(F)(F)F)c1	inactive	inactive	inactive	inactive	inactive	inactive	inactive	inactive	inactive	inactive
COc1cc2c3cc1Oc1cc(ccc1O)C[C@@H]1c4c(cc(OC)c(O)c4Oc4ccc(cc4)C[C@@H]3N(C)CC2)CC[N+]1(C)C	inactive	inactive	inactive	inactive	inactive	inactive	inactive	inactive	inactive	inactive
CC1(C)S[C@@H]2[C@H](NC(=O)[C@H](NC(=O)N3CCN(S(C)(=O)=O)C3=O)c3ccccc3)C(=O)N2[C@H]1C(=O)O	inactive	inactive	inactive	inactive	inactive	inactive	inactive	inactive	inactive	inactive
CCCCC[C@H](O)/C=C/[C@@H]1[C@@H](C/C=C\CCCC(=O)O)[C@@H](O)C[C@H]1O	inactive	inactive	inactive	inactive	inactive	inactive	inactive	inactive	inactive	inactive
O=C(O)/C=C/C(O)c1ccc(Cl)cc1 (stereo unspecified)	inactive	inactive	inactive	inactive	inactive	inactive	inactive	inactive	inactive	inactive
CC(C(=O)O)c1ccc2c(c1)[nH]c1ccc(Cl)cc12 (stereo unspecified)	inactive	inactive	inactive	inactive	inactive	inactive	inactive	inactive	inactive	inactive
O=C(/C=C/c1ccccc1)NCCO	inactive	inactive	inactive	inactive	inactive	inactive	inactive	inactive	inactive	inactive
C#C[C@]1(O)CC[C@H]2[C@@H]3CCc4cc(O)ccc4[C@H]3CC[C@@]21C	inactive	inactive	inactive	inactive	inactive	inactive	inactive	inactive	inactive	inactive
Nc1ccc(O)c(C(=O)O)c1	inactive	inactive	inactive	inactive	inactive	inactive	inactive	inactive	inactive	inactive
O=C(CCN1CCN(CCO)CC1)N1c2ccccc2Sc2ccc(C(F)(F)F)cc21	9.53 µM (active)	–	11.2 µM (active)	–	inactive	–	–	11.2 µM (active)	inactive	12.6 µM (active)
Cc1nc2ccccc2n1Cc1ccc(Cl)cc1	inactive	inactive	inactive	–	inactive	–	–	–	inactive	–
CN1[C@@H](CC(=O)c2ccccc2)CCC[C@H]1C[C@H](O)c1ccccc1	10.7 µM (active)	–	10 µM (active)	–	inactive	10.7 µM (active)	inactive	11.2 µM (active)	–	17.8 µM (active)
C[S+](CC[C@H](N)C(=O)O)C[C@H]1O[C@@H](n2cnc3c(N)ncnc32)[C@H](O)[C@@H]1O (stereo partly specified)	inactive	inactive	inactive	–	inactive	inactive	inactive	inactive	inactive	1 µM (active)
NC(=O)C(c1ccccc1)(c1ccccc1)[C@@H]1CCN(CCc2ccc3c(c2)CCO3)C1	10.7 µM (active)	–	5.01 µM (active)	–	inactive	–	inactive	7.08 µM (active)	inactive	–
O=C1CN(/N=C/c2ccc(-c3ccc([N+](=O)[O-])cc3)o2)C(=O)N1	–	inactive	inactive	inactive	inactive	–	inactive	inactive	inactive	inactive
CCC1C(=O)OCC1Cc1cncn1C (stereo unspecified)	inactive	inactive	inactive	inactive	inactive	inactive	inactive	inactive	inactive	inactive
Nc1c(CC(=O)O)cccc1C(=O)c1ccc(Br)cc1	inactive	inactive	inactive	inactive	inactive	inactive	inactive	inactive	inactive	inactive
O=C(O)c1cc(O)c(O)c(O)c1	–	inactive	–	inactive	–	–	inactive	–	–	–
COc1cc(/C=C/C(=O)CC(=O)/C=C/c2ccc(O)c(OC)c2)ccc1O	13.5 µM (active)	13.5 µM (active)	12.6 µM (active)	1 µM (active)	inactive	12 µM (active)	–	–	inactive	–
CCCCCCCCCCCCCCCC(=O)OC(C)C	inactive	inactive	inactive	inactive	–	inactive	inactive	inactive	inactive	inactive
CN1[C@@H]2CC[C@H]1CC(OC(=O)C(CO)c1ccccc1)C2 (stereo partly specified)	inactive	–	inactive	inactive	inactive	inactive	inactive	inactive	inactive	inactive

Compound	Potency (DIV17)	Potency (DIV30)	Potency (Dd2)	Potency (ECU)	Potency (FAB9)	Potency (GB4)	Potency (HB3)	Potency (ICS)	Potency (JCK)	Potency (N140)
CC(N)C(=O)OC(C)(C)Cc1ccc(Cl)cc1 (stereo unspecified)	8.49 µM (active)	–	7.94 µM (active)	–	inactive	5.36 µM (active)	inactive	–	inactive	–
O=C(OCc1ccccc1)c1ccccc1	–	inactive	inactive	inactive	inactive	inactive	inactive	inactive	inactive	inactive
COc1cc(/C=C/C(=O)N2CCN(CC(=O)N3CCCC3)CC2)cc(OC)c1OC	–	–	inactive	–	inactive	inactive	inactive	11.2 µM (active)	inactive	–
CN1[C@@H]2CC[C@H]1CC(OC(c1ccccc1)c1ccccc1)C2 (stereo partly specified)	5.36 µM (active) and 4.26 µM (active)	–	6.31 µM (active)	–	inactive	8.49 µM (active)	inactive	10 µM (active) and 11.2 µM (active)	11.2 µM (active)	–
CCCSc1ccc2nc(NC(=O)OC)[nH]c2c1	inactive	–	inactive	inactive	inactive	inactive	inactive	inactive	inactive	inactive
COc1ccc(-c2cc(=S)ss2)cc1	inactive	–	inactive	12.6 µM (active)	inactive	inactive	inactive	7.94 µM (active)	inactive	inactive
c1ccc2sc(SN3CCOCC3)nc2c1	–	inactive	–	–	inactive	inactive	inactive	12.6 µM (active)	inactive	–
Oc1c(Br)cc(Br)c2cccnc12	inactive	inactive	inactive	inactive	inactive	inactive	inactive	–	inactive	inactive
CCCCCCOc1ccccc1C(N)=O	inactive	inactive	inactive	inactive	inactive	inactive	inactive	inactive	inactive	inactive
COC(=O)C1=C(C)NC(C)=C(C(=O)OCC(C)C)C1c1ccccc1[N+](=O)[O-] (stereo unspecified)	–	16.9 µM (active)	–	10 µM (active)	–	12 µM (active)	–	3.55 µM (active)	–	–
Cc1cc(O)c2ccccc2c1O	–	inactive	–	inactive	inactive	–	inactive	–	inactive	inactive
CN(C)c1ccc(C(=C2C=CC(=[N+](C)C)C=C2)c2ccccc2)cc1	6.01 µM (active)	–	11.2 µM (active)	–	inactive	4.26 µM (active)	11.2 µM (active)	2.24 µM (active)	inactive	–
COc1ccc(/C=C/C(=O)Nc2ccccc2C(=O)O)cc1OC	inactive	–	inactive	inactive	inactive	–	inactive	inactive	inactive	inactive
c1ccc2sc(SSc3nc4ccccc4s3)nc2c1	inactive	inactive	inactive	inactive	inactive	inactive	inactive	inactive	inactive	inactive
CC(=O)[C@]1(O)Cc2c(O)c3c(c(O)c2[C@@H](O[C@H]2C[C@H](N)[C@H](O)[C@H](C)O2)C1)C(=O)c1c(O)cccc1C3=O	4.78 µM (active)	–	3.16 µM (active)	–	–	4.78 µM (active)	7.94 µM (active)	2 µM (active)	11.2 µM (active)	10 µM (active)
O=C(Nc1ccc(C(=O)O)c(O)c1)c1ccccc1	–	inactive	inactive	inactive	inactive	inactive	inactive	inactive	inactive	inactive
Clc1ccccc1-c1nc(-c2ccncc2)no1	15.1 µM (active)	inactive	inactive	–	inactive	inactive	inactive	–	inactive	–
O=c1[nH]c2ccccc2n1CCCN1CCN(C(c2ccccc2)c2ccccc2)CC1	13.5 µM (active)	–	11.2 µM (active)	–	inactive	13.5 µM (active)	inactive	7.94 µM (active)	inactive	11.2 µM (active)
CCCCCCCCCCCC(=O)[O][Sn]([CH2]CCC)([CH2]CCC)[O]C(=O)CCCCCCCCCCC	inactive	inactive	inactive	inactive	inactive	inactive	inactive	–	inactive	inactive
CCCC(=O)OC[C@@H](OC(=O)CCC)[C@@H](OC(=O)CCC)[C@H](Cn1c2nc(=O)[nH]c(=O)c-2nc2cc(C)c(C)cc21)OC(=O)CCC	–	inactive	11.2 µM (active)	–	–	–	–	–	inactive	–
COc1cc(CNC(=O)CCCC/C=C/C(C)C)ccc1O	inactive	–	inactive	inactive	inactive	inactive	inactive	inactive	inactive	inactive
CCOc1ccc2nc(S(N)(=O)=O)sc2c1	inactive	inactive	inactive	inactive	inactive	inactive	inactive	inactive	inactive	inactive
C=C(Nc1ccc(OCC)cc1)Nc1ccc(OCC)cc1	inactive	inactive	inactive	inactive	inactive	–	inactive	inactive	inactive	inactive
